Where “and” joins values, the source holds several entries; their conditions need not be identical. Equal values may be shown once. Calls of active or inactive are those of the source.
Tests used:
[1] = molecular target: Albumin (Bos taurus) (UniProt P02769); assay: compounds binding labelled BSA control protein – biochemical, small-molecule microarray, Alexa647 label, 635/667 nm fluorescence, artefact control for SMM control protein annotation, profiling panel (AID 1118); conditions: BSA-A647 binding, fluorescence 635 nm, higher = more signal;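 further: score merges 667 nm emission intensity and signal-to-noise per printed compound spot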
[2] = probe aXIP binding to arrayed compounds – biochemical, NeuroSMM set, 635/667 nm fluorescence, primary screen (AID 1119); conditions: small-molecule microarray, higher = more signal, called active from +8 up or from −8 down;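 further: probe is the protein aXip251-270 applied at 1 µg/mL to compound-printed slides; binding of probe to printed compounds measured as 667 nm fluorescence plus signal to noise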
[3] = probe aNOTCH3 binding on compound microarray – biochemical, small-molecule microarray, 635/667 nm fluorescence, primary screen (AID 1120); conditions: higher = more signal;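 further: probe is a biotin-tagged antibody raised against NOTCH3 rather than NOTCH3 protein; score merges spot fluorescence near 667 nm with spot signal to noise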
[4] = probe aNOTCH2 binding on compound microarray – biochemical, small-molecule microarray, 635/667 nm fluorescence, primary screen (AID 1121); conditions: higher = more signal;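 further: score merges feature fluorescence read at 667 nm with its signal to noise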
[5] = molecular target: Carbonic anhydrase 2 (Homo sapiens) (UniProt P00918); assay: compounds binding carbonic anhydrase 2 – biochemical, small-molecule microarray, Alexa647-labelled CAII, profiling panel (AID 1122); conditions: CAII-A647 binding fluorescence, higher = more signal
[6] = COS7 lysate on small-molecule microarray, probe aHis, 635 nm (AID 1123); conditions: COS7 cell lysate, fluorescence, higher = more signal;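 further: z-score combines 667nm fluorescence intensity with signal-to-noise per printed compound spot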
[7] = probe aLAP1 signal on lysate-treated microarray – cell lysate, small-molecule microarray, COS7 lysate, primary screen (AID 1124); conditions: probe aLAP1, fluorescence, higher = more signal;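 further: lysate comes from COS7 cells expressing LAP1 and is applied at 0.3 µg/mL; score merges spot fluorescence near 667 nm with signal-to-noise over triplicate slides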
[8] = tested on: Sam68 (KHDRBS1); assay: compounds binding KHDRBS1 protein – biochemical, small-molecule microarray, 635 nm fluorescence, primary screen (AID 1125); conditions: higher = more signal;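 further: score merges 667 nm channel intensity with signal to noise over triplicate slides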
[9] = tested on: Chordin-like protein 2 (CHRDL2); assay: compounds binding chordin-like 2 – biochemical, small-molecule microarray, 635 nm fluorescence, primary screen (AID 1126); conditions: fluorescence 635 nm, higher = more signal;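 further: printed compound slides probed with Chrdl2 protein at 4 µg/mL for 1 h at 4 C; score merges 667 nm emission intensity with signal to noise over three replicate slides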
[10] = molecular target: Concanavalin-A (Canavalia ensiformis) (UniProt P02866); assay: compounds binding concanavalin A lectin – biochemical, small-molecule microarray, Alexa647 label, 635 nm, artefact control for SMM control protein annotation, primary screen (AID 1127); conditions: ConA-A647 binding fluorescence, higher = more signal;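 further: z combines 667 nm emission intensity with signal-to-noise across three replicate slides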
Chain of Concanavalin-A (Canavalia ensiformis) (P02866 whole entry, looked up): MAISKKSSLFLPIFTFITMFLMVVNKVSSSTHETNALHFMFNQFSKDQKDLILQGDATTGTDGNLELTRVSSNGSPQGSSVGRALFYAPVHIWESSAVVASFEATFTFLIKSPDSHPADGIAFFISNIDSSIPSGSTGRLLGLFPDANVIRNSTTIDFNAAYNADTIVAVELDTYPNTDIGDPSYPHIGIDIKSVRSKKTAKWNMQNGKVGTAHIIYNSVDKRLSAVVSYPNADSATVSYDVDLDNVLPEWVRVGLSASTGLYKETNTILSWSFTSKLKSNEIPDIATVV

Chain of Albumin (Bos taurus) (P02769 whole entry, looked up): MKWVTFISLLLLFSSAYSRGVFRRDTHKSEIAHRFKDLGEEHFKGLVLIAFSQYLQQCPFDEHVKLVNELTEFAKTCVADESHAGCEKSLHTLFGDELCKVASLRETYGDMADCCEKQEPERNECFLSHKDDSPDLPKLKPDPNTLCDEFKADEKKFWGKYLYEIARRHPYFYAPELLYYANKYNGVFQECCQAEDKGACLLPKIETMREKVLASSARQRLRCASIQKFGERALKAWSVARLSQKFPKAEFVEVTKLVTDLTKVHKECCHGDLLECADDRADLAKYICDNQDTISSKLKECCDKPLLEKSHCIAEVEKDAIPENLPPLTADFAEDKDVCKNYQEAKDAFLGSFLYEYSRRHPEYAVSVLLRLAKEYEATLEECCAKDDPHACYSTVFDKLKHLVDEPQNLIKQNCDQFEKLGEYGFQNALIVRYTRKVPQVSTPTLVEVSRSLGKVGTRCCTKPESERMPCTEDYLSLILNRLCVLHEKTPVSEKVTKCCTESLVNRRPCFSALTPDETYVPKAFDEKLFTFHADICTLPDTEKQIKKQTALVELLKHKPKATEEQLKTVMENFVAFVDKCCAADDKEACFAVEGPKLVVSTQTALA

Structure (SMILES)	composite z-score [1]	composite Z-score [2]	composite z-score [3]	composite z-score [4]	composite z-score [5]	composite z-score [6]	composite z-score [7]	composite z-score [8]	composite z-score [9]	composite z-score [10]
COC(=O)CC=C[C@@H](C)[C@@H](CO)NS(=O)(=O)c1ccc(C)cc1	0.0833 and -0.252	0.105 (inactive) and 0.309 (inactive)	-0.0391 and 0.111	-0.0703 and -0.14	-0.121 and 0.0581	-0.114 and 0.0271	-0.144 and -0.481	-0.182 and 0.567	0.696 and 1.03	-0.213 and -0.52
COC(=O)C1=C(C)N(Cc2ccccc2)C2=C(C(C)=O)[C@H](c3ccccc3)[C@@](O)(C(=O)OC)C(=O)N2[C@@H]1c1ccccc1	0.695 and -0.583	0.124 (inactive) and 0.115 (inactive)	-0.0362 and -0.182	-0.0907 and -0.124	0.301 and -0.459	0.275 and -0.666	-0.209 and -0.312	1.17 and -1.23	0.564 and 0.437	0.365 and -0.139
CCOC(=O)CCN1C(=O)[C@H]2[C@H]3[C@H](O)[C@H](O)CC(=NNC(=O)OCC)[C@@H]3CC[C@H]2C1=O	0.357	-0.436 (inactive)	0.229	-0.0131	-0.249	0.043	0.127	0.739	-0.0855	0.0804
C=CCN(C(=O)C1N(c2ccc(CCO)cc2)C(=O)C2C(C(=O)O)C3C=CC21O3)c1ccc(OC)cc1 (stereo not given)	-0.326 and -0.0621	-0.177 (inactive) and -0.773 (inactive)	-0.285 and -0.585	-0.14 and -0.0932	0.93 and 0.471	-0.188 and -0.412	-0.0393 and -0.133	0.0118 and -1.55	-0.726 and -2.53	0.287 and -1.64
CO[C@@H]1COC(=O)CC=C[C@H](C)[C@@H](NS(=O)(=O)c2ccc(C)cc2)COC(=O)CC=C[C@@H]1C	0.451 and -0.303	-0.288 (inactive) and 0.209 (inactive)	0.127 and 0.0876	-0.0995 and -0.175	0.0088 and -0.407	0.199 and -1.12	0.0136 and -0.0513	0.762 and 0.68	0.685 and 1.25	-0.0145 and -0.207
COc1ccc(COC(=O)NN=C2C[C@@H](O)[C@@H](O)[C@@H]3[C@@H]4C(=O)N(C(C)(C)C)C(=O)[C@@H]4CC[C@H]23)cc1	0.682	1.08 (inactive)	-0.194	-0.0001	0.633	0.7	1.51	1.22	0.0955	-0.457
CC(C)OC(=O)C=C1C[C@@H](c2cccc(C(F)(F)F)c2)O[C@@H](c2cccc(C(F)(F)F)c2)O1	0.516 and 0.8	-0.313 (inactive) and -0.0102 (inactive)	-0.166 and -0.257	-0.0597 and -0.118	0.407 and 0.738	2.3 and 0.841	1.56 and 0.103	-0.167 and 1.11	-0.24 and -0.619	0.711 and 1.06
C=CCN(CCCCC)C(=O)C1N(c2ccc(CCO)cc2)C(=O)C2C(C(=O)O)C3C=CC21O3 (stereo not given)	0.193 and 0.344	-1.27 (inactive) and -0.154 (inactive)	-0.474 and 0.157	-0.127 and -0.0716	-0.349 and 0.574	-0.632 and -0.323	-0.18 and -1.2	-0.393 and -0.951	-0.914 and -1.38	-1.1 and -1.15
CCN1C(=O)[C@H]2[C@H]3[C@H](O)[C@H](O)CC(=NNC(=O)OCc4ccc(OC)cc4)[C@H]3CC[C@H]2C1=O	0.878	-0.388 (inactive)	0.0979	-0.0903	-0.121	0.0203	0.5	-0.0112	0.737	0.364
CC(C)OC(=O)C=C1C[C@@H](c2ccccc2)O[C@@H](c2ccccc2)O1	0.799 and 0.915	0.417 (inactive) and 0.224 (inactive)	0.168 and 0.308	-0.029 and 0.0219	0.749 and 0.727	2.74 and 1.87	0.809 and 0.779	1.33 and 1.3	0.0745 and 0.626	1.02 and 1.09
COC(=O)C1=C(C)N(Cc2ccccc2)C2=C3C(=O)N(c4ccccc4)C(=O)[C@@H]3[C@@](O)(C(=O)OC)C(=O)N2[C@@H]1c1ccccc1	0.361 and 0.207	0.0519 (inactive) and 0.0894 (inactive)	0.236 and 0.116	-0.0767 and -0.101	0.46 and 0.7	0.241 and 0.608	0.171 and 0.983	0.462 and 1.13	0.513 and 0.402	-0.196 and 0.475
C=CCN(C(=O)C1N(CCCCCCO)C(=O)C2C(C(=O)O)C3C=CC21O3)c1ccc(OC)cc1 (stereo not given)	-0.547 and -1.14	-0.344 (inactive) and -0.542 (inactive)	-0.577 and -0.287	-0.0345 and -0.0148	0.981 and 0.391	3.24 and 2.93	1.44 and 0.066	-0.931 and -2.13	-2.65 and -2.43	-0.941 and -2.04
CO[C@H]1COC(=O)CC=C[C@@H](C)COC(=O)[C@@H](OCc2ccccc2)C=C[C@@H]1C	-0.853	0.528 (inactive)	-0.307	-0.179	-0.297	-0.173	0.106	-0.239	1.23	-1.64
CC(CO)N1C(=O)[C@@H]2C3C(=O)OCCC=C[C@H]3OC23C=CCN(C(C)(C)C)C(=O)[C@@H]13 (stereo not given in full)	0.231 and -0.322	-0.734 (inactive) and 0.825 (inactive)	-0.34 and 0.037	-0.211 and -0.14	0.863 and 0.837	-0.329 and 0.395	0.241 and 1.27	-0.349 and 0.36	-1.5 and -0.54	-2.13 and -0.887

— PubChem BioAssay
